# AmpC detergent: qHTS Inhibitors of AmpC Beta-Lactamase (assay with detergent) | AmpC hydrolysis of nitrocefin, absorbance 480 nm, 0.01% Triton | actives 0.041% (n = 370,000) | Potency, µM (titrated, usually from 114 µM), without a hit: at the top dose activity change, negative = inhibition, most hits filed as inhibitors;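 also: 0% = no-compound wells and -100% = no-enzyme wells; nearly all actives have a fitted effect of over 25% in size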
#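 AmpC (5.3 nM in the dispensed reagent) in 20 mM phosphate pH 7.0 with 0.01% (detergent screen) or 0.0001% Triton X-100 was preincubated with compounds for 15 min at room temperature. Nitrocefin was then added from an 800 uM solution, and hydrolysis was followed at 480 nm.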
# Sm TGR inh: qHTS Assay for the Inhibitors of Schistosoma Mansoni Peroxiredoxins | purified TGR, DTNB reduction, TNB absorbance 405 nm | Potency, µM (titrated, usually from 114 µM), for the others: top-dose activity change, negative = inhibition, usual class: inhibitors | actives 3% (n = 360,000) | AID 485364, 2010; also: nearly all actives have a fitted effect of over 60% in size
#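 First, TGR (20 nM dispensed) and NADPH were mixed with compound. Second, a 15 min room-temperature incubation followed. Third, further NADPH and then DTNB were added to start the reaction. Finally, TNB absorbance was monitored kinetically.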
# Giardia FBPA inh: qHTS Assay for Inhibitors of Fructose-1,6-bisphosphate Aldolase from Giardia Lamblia. actives 0.71% (n = 290,000). Potency, µM (top dose mostly 59.6 µM), for inactives: at the highest dose activity, negative = inhibition, hits mostly inhibitors. purified Giardia FBPA. A8B2U2; also: nearly all actives have a fitted effect of over 55% in size
# Target sequence (A8B2U2 whole entry, looked up): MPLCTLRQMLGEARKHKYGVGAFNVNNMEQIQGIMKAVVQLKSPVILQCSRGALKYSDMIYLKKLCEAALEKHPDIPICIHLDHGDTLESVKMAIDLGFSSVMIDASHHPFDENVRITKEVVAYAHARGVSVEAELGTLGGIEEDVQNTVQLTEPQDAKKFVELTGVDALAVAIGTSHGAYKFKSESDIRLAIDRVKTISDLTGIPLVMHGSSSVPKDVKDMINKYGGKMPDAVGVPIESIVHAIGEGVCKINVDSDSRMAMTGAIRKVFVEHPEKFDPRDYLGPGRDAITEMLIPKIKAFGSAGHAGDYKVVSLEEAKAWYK
#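 40 nM FBPA preincubated 10 min at RT with compound (up to 57.5 uM final), then substrate plus GAPDH/TPI/NAD/arsenate coupling and diaphorase/resazurin added. Fluorescence read after 20 min at RT, 525/598 nm.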
# RE007 growth inh: qHTS Assay for Inhibitors of the HIV-1 protein Vpr. actives 0.21% (n = 360,000). Potency, µM (doses to about 92.2 µM), for inactives: at the highest dose activity change, negative = less growth, hits mostly inhibitors. S. pombe RE007 Vpr strain, BacTiter-Glo ATP luminescence, 24 h; active = well fitted falling curve with a large enough effect; inconclusive = small, poorly fitted or top-dose-only effect; inactive = no such curve, though single readings can be large or run the other way; also: nearly all actives have a fitted effect of over 50% in size
#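 Fission yeast strain RE007, carrying one chromosomally integrated HIV-1 vpr copy, was seeded at OD 0.01 in PMG+AL medium with 23 nL pinned compound. After 24 h at 30 °C and 99% humidity, viability was read by BacTiter-Glo luminescence.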
# AmpC no deterg: qHTS Inhibitors of AmpC Beta-Lactamase (assay without detergent); P00811; AmpC nitrocefin hydrolysis, absorbance 480 nm, 0.0001% Triton; Potency, µM (series often up to 57.1 µM), for inactives: at the top dose activity change, negative = inhibition, most hits filed as inhibitors; actives 0.52% (n = 330,000);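 also: plate controls were no compound for no effect and no enzyme for full effect; nearly all actives have a fitted effect of over 20% in size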
#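 20 mM phosphate pH 7.0 + 0.01% (detergent screen) or 0.0001% Triton X-100; 5.3 nM AmpC reagent; cpd preinc 15 min RT; nitrocefin (800 uM stock) to start; A480 q20 s × 4 min; Activity was normalised to no-enzyme and no-compound control wells.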
# * = called active by the depositor; ? = inconclusive; / = no result given; [ ] = another dose, or the depositor's remark. Compounds with a hit are over-represented: about 3.4% of the library has one in this group of screens. Unless noted, calls follow the shape of the dose curve; as a rule, active = well fitted curve in the direction sought with a large enough effect; inconclusive = small, poorly fitted or top-dose-only effect, or another doubt; inactive = no such curve, though single readings can be large; an effect the other way counts as inactive or inconclusive. Unless noted, % is scaled to controls: 0 for no effect and ±100 for the full control effect; potency is read from the fitted curve at half-maximal effect.
SMILES,AmpC detergent,Sm TGR inh,Giardia FBPA inh,RE007 growth inh,AmpC no deterg
O=C(Nc1ccc(N2CCCCC2)c(Cl)c1)c1cccnc1,?,-1%,-10%,-9%,1%
O=C1CCC(c2ccccc2)c2ccccc21 (centres undefined),/,/,/,7%,/
O=C(CCS(=O)(=O)c1ccc(Br)cc1)Nc1cc(F)ccc1F,0%,13µM*,-1%,0%,-22%
COc1ccc(CN2CCN(C3CCOCC3)CC2CCO)c(C)c1C (centres undefined),2%,-35%,2%,0%,-7%
COc1cccc2cc(C(=O)CS(=O)(=O)c3ccc(Cl)cc3)c(=O)oc12,4%,?,/,28%,16µM*
CCN(C(=S)Nc1ccc(OC(F)F)cc1)C1CCCCC1,8%,5%,-7%,-13%,-29%
CCc1ccc(OCCCCCn2ccnc2)cc1,?,4%,?,-19%,-1%
CCc1nnc(N/N=C/c2cc(Br)c(O)cc2O)n1N,-8%,35µM*,?,-22%,-25%
COc1ccc(/C(C)=N/N=C(N)N)c(OC)c1,-4%,3%,-5%,-2%,-20%
CC(=O)CC(=O)Nc1ccc(C(N)=O)cc1,0%,10%,-13%,11%,-18%
COc1ccccc1COCC(O)CN(Cc1ccco1)Cc1ccccc1O (centres undefined),-5%,-3%,4%,-12%,5%
O=C(Nc1ccc(Cl)cc1Cl)c1cccc(N2C(=O)C=CC2=O)c1,?,-16%,/,1.3µM*,-32%
Cc1ccc(-c2cc(C(F)F)n3ncc(C(=O)N4CCN(c5ccccn5)CC4)c3n2)cc1,-6%,1%,-3%,-14%,11µM*
O=C(O)C1=C[C@H](c2ccc(F)cc2)C[C@H](OCc2ccc(CO)cc2)O1,3%,35µM*,11%,-6%,-21%
CCC(=O)Nc1nc2c(s1)COc1ccccc1-2,4%,-1%,0%,16%,2.8µM*
O=C(NCC1CCCO1)c1nn2c(C(F)(F)F)cc(-c3ccco3)nc2c1Cl (centres undefined),/,/,/,14%,/
Cc1ccc(-c2noc(CSc3nnc(C)n3-c3ccc(F)cc3)n2)cc1,16%,2%,/,/,/
CC(C)C(NC(=O)CSc1ccc(Cl)cc1)C(C)C,-11%,-12%,-4%,-2%,59%
CC1CCN(C(=O)CSc2nnc(Cc3cccn3C)n2-c2ccc(F)cc2)CC1,?,-28%,3%,-15%,6.3µM*
CCc1ccc(S(=O)(=O)/N=C2\C=C(Nc3ccc(O)cc3)C(=O)c3ccccc32)cc1,-14%,-22%,1.4µM*,-27%,-35%
Cc1ccc(NC(=O)c2ccc(S(=O)(=O)C(F)F)cc2)c(C)c1,?,-5%,-15%,10%,-23%
CCCN1C(=O)S/C(=C/c2ccc(N3CCOCC3)o2)C1=O,-12%,1.4µM*,?,?,44%
CCc1ccc(CNc2ccc(O)cc2)cc1,0%,22µM*,4µM*,-3%,-34%
Cc1nnc2sc(-c3csc4c3CCCC4)nn12,2%,1%,1%,-19%,-7%
O=C(NC1CCCCC1)c1ccc(S(=O)(=O)NCc2ccco2)cc1,-10%,45µM*,1%,17%,-27%
COc1ccc(N2CCN(C(=O)CCS(=O)(=O)c3cccc4nsnc34)CC2)cc1,-14%,?,-19%,-15%,3%
O=S(=O)(/N=C(\c1ccc(Cl)cc1)N1CCOCC1)c1ccccc1,-11%,-4%,5%,12%,0%

# Bioassay records from PubChem.
